Results on 40 molecules are retold here after PubChem BioAssay (EPA / NIEHS).

Activity calls are given as the source filed them. How the source made its calls: active means hit-call score of the fitted dose curve at least 0.9, where 1 is the maximum; inactive means score below 0.9.

The nature of the experiment: BSK_BE3C_SRB: Viability Assessment in the BioMAP Diversity Plus: BE3C Assay (AID 2283028). Conditions: primary human bronchial epithelial cells. The method, then:
BSK_BE3C is a cell-based, multiplexed-readout assay that uses bronchial epithelial cell, a human lung primary cell, with measurements taken at 24 hours after chemical dosing in a 96-well plate.BSK_BE3C_SRB is an assay component measured in the BSK_BE3C assay. It measures 0.1% sulforhodamine related to cell death using Sulforhodamine staining technology.Data from the assay component BSK_BE3C_SRB was analyzed into 1 assay endpoint. This assay endpoint, BSK_BE3C_SRB, was analyzed with bidirectional fitting relative to DMSO as the negative control and baseline of activity. Using a type of viability reporter, gain or loss-of-signal activity can be used to understand changes in the signaling. Furthermore, this assay endpoint can be referred to as a primary readout, because this assay has produced multiple assay endpoints where this one serves a signaling function. To generalize the intended target to other relatable targets, this assay endpoint is annotated to the cell morphology intended target family, where the subfamily is cell conformation.
The levels of cell surface (or secreted, indicated by the prefix "s") biomarker endpoints were measured by ELISA. Overt cytotoxicity to cells in confluent adherent cultures (all systems other than the BT system) was assessed by measuring total protein levels using sulforhodamine B (SRB) staining in parallel cultures at the time of biomarker measurements, indicated as SRB endpoints. For proliferation assays for adherent cell types, individual cell types are cultured at sub-confluence and relative cell numbers quantified by SRB staining at time points optimized for each system (48 h: 3C and CASM3C systems; 72 h: BT and HDF3CGF systems; 96 h: SAg system). SRB was performed by staining cells with 0.1% SRB after fixation with 10% TCA and reading wells at 560 nm.Viability and proliferation of PBMC (T cells) was quantified by Alamar Blue reduction for the SAg and BT systems. For PBMC viability (referred to as PBMC Cytotoxicity within the assay endpoint names), cells were plated (75,000/well in a 96-well plate) and then chemical samples added for 1 h before addition of activators, SEB and TSST-1 (20 ng/mL final concentration each). Cells were incubated for 90 h. Then, Alamar Blue (20 uL/well) (Invitrogen, Cat DAL1100) was added for 6 h, and the plates were read with a fluorescence microplate reader at 546/580 nm (excitation/emission). For PBMC proliferation, cells were plated and activated as above but incubated for only 16 h prior to addition of Alamar Blue. Plates were read after 6 h.
Regarding `CCCCCCCCCCCCCCCCCC(=O)O`, the result was inactive.

For `COCCOCCOC`, the outcome was inactive. Take `CNC(=O)[C@H]1O[C@@H](n2cnc3c(NCc4cc(Cl)ccc4OCc4cc(C)no4)ncnc32)[C@H](O)[C@@H]1N`: the outcome was inactive. Take `c1cc(-c2ccncc2)ccn1`: the result was inactive. Regarding `Nc1ccc(S(=O)(=O)c2ccc(N)cc2)cc1`, the result was inactive. The entry for `CCNc1cccc(C)c1` is “inactive”; for `Oc1ccc2ccccc2c1N=Nc1ccccc1` it is “inactive”; for `Cc1c(C(=O)O)c(O)cc2c1C(=O)c1c(O)c([C@@H]3O[C@H](CO)[C@@H](O)[C@H](O)[C@H]3O)c(O)c(O)c1C2=O` it is “inactive”.

Take `CC1=C(/C=C/C(C)=C/C=C/C(C)=C/CO)C(C)(C)CCC1`: the result was inactive. With `COC(=O)c1ccc(O)cc1`, the result was inactive. Turning to `CCc1c(C(=O)NN2CCCCC2)nn(-c2ccc(Cl)cc2Cl)c1-c1ccc(Br)cc1`, the outcome was inactive. Take `Cc1ccc(C)c(O)c1C`: the result was inactive. For `O=C(O)CCCCC(=O)O`, the result was inactive. Consider `Cc1cccc(Nc2cc(Cl)nc(SCC(=O)O)n2)c1C`, for which the result was inactive. In the case of `CC(=O)Oc1ccccc1C(=O)O`, the outcome was inactive. As for `Cc1cc(NC(=O)C(=O)O)cc(C)c1Oc1ccc(O)c2c1CCC2`, the entry is “inactive”. For the molecule `C=CCc1ccc(O)c(OC)c1`, the outcome was inactive. The entry for `COc1ccc(C)cc1N` is “inactive”. Regarding `CN1CCCC1=O`, the result was inactive. `Cc1oc(-c2ccccc2)nc1CCOc1cccc2c1ccn2CCC(=O)O`: the result was inactive. As to `CCCc1cc(=O)[nH]c(=S)[nH]1`, the result was inactive. For `Cc1cccc([N+](=O)[O-])c1C`, the result was inactive.

For `O=C(O)Cc1ccccc1Nc1c(Cl)cccc1Cl`, the outcome was inactive.

For `C[Si]1(C)O[Si](C)(C)O[Si](C)(C)O[Si](C)(C)O1`, the outcome was inactive. `COc1ccc(S(=O)(=O)N2C(=O)[C@@](c3ccccc3OC)(N3C[C@H](O)C[C@H]3C(=O)N(C)C)c3cc(Cl)ccc32)c(OC)c1`: the result was inactive.

On to `O=[N+]([O-])C(CO)(CO)CO`, for which the outcome was inactive. On to `NCCO`, for which the outcome was inactive. For the molecule `CCCCCCCC=O`, the outcome was inactive. Regarding `Cc1ccc2ncccc2c1`, the result was inactive. For `COc1cc(C=O)ccc1O`, the outcome was inactive. As for `CC(=O)OCCOCCOCCOC(C)=O`, the entry is “inactive”.

For `O=c1[nH]cc(F)c(=O)[nH]1`, the result was inactive.

Take `CC(=O)C(C)=CC1C(C)=CCCC1(C)C` (stereo not given): the outcome was inactive.

Take `NC(=O)Cn1c(=O)cc(CCN2CCN(c3nccc4sccc34)CC2)c2ccc(F)cc21`: the outcome was inactive. The entry for `NS(=O)(=O)c1cc2c(cc1Cl)NCNS2(=O)=O` is “inactive”; for `CCCCOC(=O)CCCCCCCCC(=O)OCCCC` it is “inactive”. As for `CCOC(=O)C(C)(C)Oc1ccc(Cl)cc1`, the result was inactive. The entry for `Clc1cc(Cl)c(Cl)cc1Cl` is “inactive”; for `CC1(C)CC(N=C=O)CC(C)(CN=C=O)C1` (stereo not given) it is “inactive”; for `Cc1ccccc1Cl` it is “inactive”.
